The panel holds about 83,000 compounds, 20% with a hit somewhere; the sample as a whole holds those more often.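 48-hour exposure, single concentration, 96-well plates; percent growth endpoint where 0 means no net growth. Active: below 10.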 A number with no mark means an inactive call. Activity calls are given as the source filed them.

Some test systems named below: SR leukemia; RPMI-8226 leukemia; OVCAR-8 ovarian; OVCAR-5 ovarian; OVCAR-4 ovarian; SK-OV-3 ovarian; IGROV1 ovarian; OVCAR-3 ovarian; HS 578T breast; NCI/ADR-RES ovarian; T-47D breast; BT-549 breast; MDA-MB-435 melanoma; SW-620 colon; MCF7 breast; HCT-116 colon; HCC-2998 colon; KM12 colon; MDA-MB-468 breast.
Holding throughout (experiment): NCI-60 one-dose screen, 48 h (100 = growth as untreated, 0 = no growth, -100 = all killed)
Common to all, as to conditions: 10 µM unless noted

Regarding `O=C(COc1ccc(NC(=O)Nc2ccccc2)cc1)N=Nc1c(O)[nH]c2ccc([N+](=O)[O-])cc12`, the growth in the test with SR leukemia was 19.1%; in the test on RPMI-8226 leukemia, 53.9%; in the test on OVCAR-8 ovarian, -30.5% (active); in the test on OVCAR-5 ovarian it was 61.2%; with OVCAR-4 ovarian, 7.38% (active); in the test with SK-OV-3 ovarian, 56.7%. Also, the growth was 22.5% in the test with IGROV1 ovarian; -76.9% (active) with OVCAR-3 ovarian; -8.84% (active) in the test on HS 578T breast; 113% in the test on NCI/ADR-RES ovarian; -43.7% (active) with T-47D breast; -42.6% (active) in the test with BT-549 breast. For the same compound, the growth with MDA-MB-435 melanoma was -18.3% (active); in the test with SW-620 colon it was 4.08% (active); in the test with MCF7 breast, -2.45% (active); with HCT-116 colon, -55.9% (active); with HCC-2998 colon it was -47.9% (active); in the test with KM12 colon, -62% (active). Moreover, in the test with MDA-MB-468 breast, the growth is -69.7% (active).
Take `CN1C(=O)/C(=C/c2ccc(C(=O)Nc3ncc(Cc4ccc(Cl)cc4Cl)s3)cc2)SC1=S`: the growth with SR leukemia was 28.8%; in the test with RPMI-8226 leukemia, 36.3%; with OVCAR-8 ovarian it was 39.3%; in the test with OVCAR-5 ovarian, 46.3%; in the test with OVCAR-4 ovarian it was 53.6%; in the test with SK-OV-3 ovarian, 53.3%. For the same compound, the growth in the test with IGROV1 ovarian was 47.2%; with OVCAR-3 ovarian, 12.9%; in the test on HS 578T breast, 44.3%; with NCI/ADR-RES ovarian it was -11.8% (active); with T-47D breast, 23.9%; in the test with BT-549 breast, 31.6%. Also, the growth was -4.21% (active) with MDA-MB-435 melanoma; 45.1% with SW-620 colon; 30.6% in the test with MCF7 breast; 29.6% in the test on HCT-116 colon; 40.4% in the test on HCC-2998 colon; 15.5% in the test on KM12 colon. The growth with MDA-MB-468 breast is -9.37% (active).
As to `Cc1ccc(-c2nc(Nc3ccccc3S(N)(=O)=O)c3ccccc3n2)cc1`, the growth in the test on SR leukemia was 46.7%; in the test on RPMI-8226 leukemia, 59.7%; in the test on OVCAR-8 ovarian, 55.6%; in the test on OVCAR-5 ovarian, 85.3%; in the test with OVCAR-4 ovarian, 74.2%; with SK-OV-3 ovarian it was 91.4%. The growth is 82.3% with IGROV1 ovarian; 97.1% in the test on OVCAR-3 ovarian; 76.8% with HS 578T breast; 55.7% with NCI/ADR-RES ovarian; 90.8% in the test with T-47D breast; 115% in the test on BT-549 breast. In addition, the growth with MDA-MB-435 melanoma was 85.4%; in the test with SW-620 colon, 85.8%; in the test with MCF7 breast, 81.6%; with HCT-116 colon, 40%; in the test with HCC-2998 colon, 104%; in the test on KM12 colon, 65.3%. Also, in the test on MDA-MB-468 breast, the growth is 98.4%.
Take `O=c1oc2ccccc2cc1-c1csc(N2N=C(c3ccccc3)CC2c2ccc(N3CCOCC3)cc2)n1` (configuration not stated): the growth in the test with SR leukemia is 94.5%; with RPMI-8226 leukemia it was 102%; in the test with OVCAR-8 ovarian it was 104%; in the test on OVCAR-5 ovarian it was 132%; in the test with OVCAR-4 ovarian it was 105%; in the test with SK-OV-3 ovarian it was 69.9%. The growth was 123% with IGROV1 ovarian; 117% with OVCAR-3 ovarian; 105% in the test with HS 578T breast; 105% in the test with NCI/ADR-RES ovarian; 91.6% with T-47D breast; 118% in the test with BT-549 breast. The growth was 110% in the test on MDA-MB-435 melanoma; 106% with SW-620 colon; 86.5% in the test on MCF7 breast; 109% with HCT-116 colon; 121% with HCC-2998 colon; 103% in the test on KM12 colon. In addition, the growth with MDA-MB-468 breast is 99.7%.
Turning to `O=C(N=Nc1c(O)[nH]c2ccc([N+](=O)[O-])cc12)c1ccc2nc(-c3ccccc3)[nH]c2c1`, the growth with SR leukemia is 30.9%; with RPMI-8226 leukemia it was 110%; in the test with OVCAR-8 ovarian, 65.1%; in the test with OVCAR-5 ovarian it was 107%; in the test on OVCAR-4 ovarian, 45.8%; with SK-OV-3 ovarian it was 96.9%. Besides, the growth is 76.9% with IGROV1 ovarian; -13.2% (active) with OVCAR-3 ovarian; 62.6% in the test on HS 578T breast; 103% with NCI/ADR-RES ovarian; 12.5% in the test on T-47D breast; 53.4% in the test on BT-549 breast. Further, the growth with MDA-MB-435 melanoma was 79.1%; in the test on SW-620 colon, 83.8%; with MCF7 breast, 18.7%; in the test with HCT-116 colon, 10.7%; with HCC-2998 colon it was 27.4%; in the test with KM12 colon, 99.5%. The growth with MDA-MB-468 breast was 10.6%.
As to `NS(=O)(=O)c1ccc(N=Nc2c(O)n(CC(=O)Nc3ccccc3)c3ccccc23)cc1`, the growth in the test with SR leukemia is 18.5%; with RPMI-8226 leukemia, 42.7%; in the test with OVCAR-8 ovarian, 11.3%; in the test on OVCAR-5 ovarian it was 74.5%; with OVCAR-4 ovarian it was 57.3%; with SK-OV-3 ovarian it was 25.2%. Also, the growth in the test with IGROV1 ovarian is 38.9%; in the test with OVCAR-3 ovarian, 20.8%; with HS 578T breast, 52%; in the test on NCI/ADR-RES ovarian it was 64.3%; in the test on T-47D breast, 60.8%; with BT-549 breast it was 25.5%. For the same compound, the growth was 9.55% (active) in the test with MDA-MB-435 melanoma; -17.4% (active) in the test with SW-620 colon; 14.9% with MCF7 breast; -45.3% (active) in the test on HCT-116 colon; 12.9% in the test with HCC-2998 colon; 13.9% in the test on KM12 colon. The growth in the test on MDA-MB-468 breast was 36.5%.
On to `N/C(=N\c1nc2ccccc2s1)NC(=O)Nc1ccccc1Br`, for which the growth in the test on SR leukemia is 12.1%; in the test on RPMI-8226 leukemia, -0.145% (active); with OVCAR-8 ovarian, -55.7% (active); in the test with OVCAR-5 ovarian, -17% (active); with OVCAR-4 ovarian it was -59.1% (active); in the test on SK-OV-3 ovarian, -6.97% (active). Also, the growth was 11.5% in the test with IGROV1 ovarian; -72.3% (active) in the test with OVCAR-3 ovarian; -5.34% (active) in the test on HS 578T breast; -57.1% (active) in the test with NCI/ADR-RES ovarian; 45.3% in the test with T-47D breast; -7.4% (active) in the test on BT-549 breast. The growth in the test on MDA-MB-435 melanoma is -63.9% (active); in the test on SW-620 colon, 5.64% (active); in the test with MCF7 breast, 8.24% (active); in the test with HCT-116 colon, -51.4% (active); in the test on HCC-2998 colon, -21% (active); in the test with KM12 colon, -48.2% (active). In addition, in the test with MDA-MB-468 breast, the growth was -29.3% (active).
In the case of `CC(C)Sc1nc(NCCc2c[nH]c3ccccc23)c(C#N)c(-c2ccc(F)cc2)n1`, the growth was -19.8% (active) in the test on SR leukemia; 14.1% with RPMI-8226 leukemia; 57.3% in the test with OVCAR-8 ovarian; 81.9% in the test on OVCAR-5 ovarian; 59.1% in the test on OVCAR-4 ovarian; 76.9% in the test with SK-OV-3 ovarian. For the same compound, the growth is 90.4% in the test on IGROV1 ovarian; 58.1% in the test with OVCAR-3 ovarian; 43% with HS 578T breast; 29.5% with NCI/ADR-RES ovarian; 20.8% in the test on T-47D breast; 65% in the test on BT-549 breast. For the same compound, the growth in the test with MDA-MB-435 melanoma was 58.7%; with SW-620 colon, 6.5% (active); with MCF7 breast, 4.29% (active); with HCT-116 colon, 3.83% (active); in the test on HCC-2998 colon it was 21.5%; with KM12 colon, 15.7%. Moreover, the growth in the test on MDA-MB-468 breast is 2.22% (active).

The values are drawn from PubChem BioAssay (NCI).
